Source: PubChem BioAssay (National Center for Advancing Translational Sciences (NCATS))
In the library only some 2.8% were active in any assay of this set; here they are far more common.
SNCA viab count – cell viability loss counter-screen. HEK-293-SNCA-luc viability, GF-AFC fluorescence, 24 h. Potency, µM (series often up to 57.1 µM), without a hit: at the top dose activity change, negative = cytotoxicity, usual class: cytotoxic. hit rate 0.12% among 150,000. AID 1671193;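 note: potency is the fitted concentration of half-maximal effect; 0% = DMSO-treated cells and -100% = medium-only wells without cells; nearly all actives have a fitted effect of over 30% in size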
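Cytotoxicity counterscreen: after 24 h compound treatment of genome-edited SNCA-luciferase HEK-293 cells, live-cell protease substrate GF-AFC read by fluorescence after 30 min; activity scaled between DMSO (0%) and medium-only (-100%), curves Hill-fitted.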
IP6K1 inh – blocks human inositol hexakisphosphate kinase 1; Q92551; IP6K1 kinase, ADP-Glo luminescence, 2 h; stronger effect = lower value; activity change, % (series mostly up to about 58 µM); hit rate 0.81% among 140,000; AID 1645851; in the data active = activity change below about -25%; note: % is set by controls: 0 for no effect and ±100 for the full control effect
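ADP-Glo luminescence measures ADP made by human IP6K1 during a 2 h RT reaction with ATP/IP6 (mix at 1.3 mM/130 uM); top library doses 57.5 and 19.1 uM final.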
KDM5B inh – inhibitors of human KDM5B histone demethylase | Potency, µM (titrated, usually from 57.7 µM), most hits filed as inhibitors | hit rate 2.6% among 220,000 | KDM5B demethylase, FDH-coupled NADH fluorescence (FDH is formaldehyde dehydrogenase) | AID 1347165; note: potency is the fitted concentration of half-maximal effect; 0% is about no effect; nearly all actives have a fitted effect of over 70% in size
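Inhibition is measured as reduced NADH fluorescence generation from FDH coupling to formaldehyde release. Truncated KDM5BΔAP at 200 nM final acts on H3K4me3 peptide (12.5 µM in substrate mix) in pH 7.5 HEPES buffer with Tween-20, 30 min, room temperature.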
SNCA expr inh – SNCA gene expression inhibition. Potency, µM (top dose mostly 57.2 µM), without a hit: at the top dose activity change, negative = inhibition, most hits filed as inhibitors. HEK-293 SNCA-luciferase knock-in, luminescence, 24 h. hit rate 0.17% among 140,000;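 note: potency is the fitted concentration of half-maximal effect; plate controls were DMSO cells for no effect and cell-free wells for full effect; nearly all actives have a fitted effect of over 45% in size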
* hit, by the source's call; ! = not active in a repeat; [ ] = dose if it differs, or a comment. Unless noted, calls come from the whole dose curve; as a rule, active = well fitted curve in the direction sought with a large enough effect; inconclusive = small, poorly fitted or top-dose-only effect, or another doubt; inactive = no such curve, though single readings can be large; an effect the other way counts as inactive or inconclusive.

`COc1ccc(NC(=O)c2cc3n(n2)CC(c2ccc(Br)cc2)OC3)cc1OC` (centres undefined) gave SNCA viab count inconclusive, IP6K1 inh 1, KDM5B inh inconclusive and SNCA expr inh -28%.
`Cc1cc2c(-c3ccc(CO)cc3)nc(-c3c(C)noc3C)cc2[nH]1` gave SNCA viab count -7%[87.6 µM], IP6K1 inh -14, KDM5B inh inactive and SNCA expr inh 58%[87.6 µM].
Screening Cc1ccc(-c2noc([C@@H]3C[C@@H](O)CN3C3CCCCC3)n2)cc1F returned SNCA viab count 9%[87.6 µM], IP6K1 inh 7, KDM5B inh inactive and SNCA expr inh 77%[87.6 µM].
COc1cc(F)ccc1-c1cc2c(nc1-c1ccccc1)nc(C(=O)NCCN(C)C)n2C was read as SNCA viab count -13%, IP6K1 inh 4, KDM5B inh 32µM* and SNCA expr inh -16%.
Screening O=C(NC1CC1)c1nc(-c2cccnc2)c2cnccn12 returned SNCA viab count 11%[87.6 µM], IP6K1 inh 6, KDM5B inh inconclusive and SNCA expr inh 4%[87.6 µM].
For O=C(NC1CC(c2nnc(CO)n2C2CC2)C1)c1csc(-c2ccccc2)n1 (centres undefined) the results were SNCA viab count -3%, IP6K1 inh -4, KDM5B inh inactive and SNCA expr inh inconclusive.
For Cc1ccc([S+](=O)([O-])NC2CCN(c3nccc(Nc4ccccc4F)n3)CC2)cc1 the results were SNCA viab count 9%[12.5 µM], IP6K1 inh -3 and SNCA expr inh 3%.
Screening O=C(NCc1ccc(Cl)cc1)C1CC(=O)N(c2n[nH]c3cccc(F)c23)C1 (centres undefined) returned SNCA viab count 11%, IP6K1 inh -14, KDM5B inh 20µM* and SNCA expr inh 10%.
For O=C(CCc1nnn2c1CN(C(=O)NCCc1ccccc1)CC2)N1CCCC1 the results were SNCA viab count 8%, IP6K1 inh 3, KDM5B inh inactive and SNCA expr inh 13%.
Screening COc1ncccc1-c1cnc2n[nH]c(-c3ccccc3)c2n1 returned SNCA viab count -6%[87.6 µM], IP6K1 inh 17, KDM5B inh 35µM* and SNCA expr inh -16%[87.6 µM].
Screening COc1ccc(NC(=O)C2(C)CCc3cnc(N4CCOCC4)nc32)cn1 (centres undefined) returned SNCA viab count -17%[87.6 µM], IP6K1 inh 10, KDM5B inh 35µM* and SNCA expr inh -4%[87.6 µM].
Screening CCN(CC)c1nc2c(c(=O)n(C)c(=O)n2C)n1CC(=O)c1ccc(Br)cc1 returned KDM5B inh inactive.
For O=C(Nc1cccn2nc(C3CCC3)nc12)c1ccc(F)cc1 the results were SNCA viab count 8%, IP6K1 inh 13, KDM5B inh inactive and SNCA expr inh -1%.
`O=C(Nc1ccccc1C(F)(F)F)n1ncc2cc(Cl)ccc21` gave SNCA viab count -2%, IP6K1 inh -8, KDM5B inh inactive and SNCA expr inh 12%.
For C#CCNC(=O)c1cc(-c2ccc(Cl)cc2)nc2c1cnn2C the results were SNCA viab count -10%[87.6 µM], IP6K1 inh -8 and SNCA expr inh -3%[87.6 µM].
For COc1cccc(-c2nc3cnccn3c2NCCC(=O)N2CCN(C)CC2)c1 the results were SNCA viab count inconclusive, IP6K1 inh 13, KDM5B inh 28µM* and SNCA expr inh -4%.
`Cc1cc(-c2nc3ncccc3[nH]2)c(C)[nH]1` gave SNCA viab count -3%[87.6 µM], IP6K1 inh 8, KDM5B inh inconclusive and SNCA expr inh 151%[87.6 µM].
For CNCC#CCOc1c(C)cc(C)cc1C the results were KDM5B inh inactive.
CC(NC(=O)c1ccc2c(c1)OCO2)C(=O)N1CCN(c2ccccn2)CC1 (centres undefined) was read as SNCA viab count -6%, IP6K1 inh 17, KDM5B inh 32µM* and SNCA expr inh 15%.
Screening CCOc1cc(/C=C/c2ccc3cccc(OC(C)=O)c3n2)ccc1OC(C)=O returned KDM5B inh inactive.
For Cc1cc(-c2nc3ccncc3[nH]2)c(C)o1 the results were SNCA viab count -7%[87.6 µM], IP6K1 inh 8, KDM5B inh 32µM*! and SNCA expr inh 94%[87.6 µM].
`C#CCNC(=O)c1cc(-c2ccc(Cl)nc2)nc2c1cnn2C` gave SNCA viab count -5%, IP6K1 inh -7, KDM5B inh 100µM* and SNCA expr inh 3%.
`Cc1oc(C)c2c(=O)cc(-c3ccc4c(c3)OCO4)cc(OC(=O)c3cccc(Cl)c3)c12` gave SNCA viab count -3%, IP6K1 inh -23, KDM5B inh inconclusive and SNCA expr inh 3%.
For C=CCNC(=O)C(NC(=O)c1ccc(OC)cc1)C1CCN(C(=O)C2CC2)CC1 (centres undefined) the results were SNCA viab count 3%, IP6K1 inh 29, KDM5B inh inactive and SNCA expr inh 26%.
